The target of one experiment is Albumin (Bos taurus) (UniProt P02769). The experiment can be described thus: compounds binding labelled BSA control protein – biochemical, small-molecule microarray, Alexa647 label, 635/667 nm fluorescence, artefact control for SMM control protein annotation, profiling panel (AID 1118).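 Further: score merges 667 nm emission intensity and signal-to-noise per printed compound spot.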 The note with it: BSA-A647 binding, fluorescence 635 nm, higher = more signal.
The nature of experiment [1]: probe aXIP binding to arrayed compounds – biochemical, NeuroSMM set, 635/667 nm fluorescence, primary screen (AID 1119).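 Further: probe is the protein aXip251-270 applied at 1 µg/mL to compound-printed slides; binding of probe to printed compounds measured as 667 nm fluorescence plus signal to noise.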 As to conditions: small-molecule microarray, higher = more signal, called active from +8 up or from −8 down.
Experiment [2] can be described thus: probe aNOTCH3 binding on compound microarray – biochemical, small-molecule microarray, 635/667 nm fluorescence, primary screen (AID 1120).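 Further: probe is a biotin-tagged antibody raised against NOTCH3 rather than NOTCH3 protein; score merges spot fluorescence near 667 nm with spot signal to noise.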 As to conditions: higher = more signal.
Experiment [3] is described as follows: probe aNOTCH2 binding on compound microarray – biochemical, small-molecule microarray, 635/667 nm fluorescence, primary screen (AID 1121).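 Further: score merges feature fluorescence read at 667 nm with its signal to noise.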 The note with it: higher = more signal.
For experiment [4], the target named is Carbonic anhydrase 2 (Homo sapiens) (UniProt P00918). Put plainly: compounds binding carbonic anhydrase 2 – biochemical, small-molecule microarray, Alexa647-labelled CAII, profiling panel (AID 1122). As to conditions: CAII-A647 binding fluorescence, higher = more signal.
Experiment [5] can be described thus: COS7 lysate on small-molecule microarray, probe aHis, 635 nm (AID 1123).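 Further: z-score combines 667nm fluorescence intensity with signal-to-noise per printed compound spot.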 The note with it: COS7 cell lysate, fluorescence, higher = more signal.
The nature of experiment [6]: probe aLAP1 signal on lysate-treated microarray – cell lysate, small-molecule microarray, COS7 lysate, primary screen (AID 1124).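 Further: lysate comes from COS7 cells expressing LAP1 and is applied at 0.3 µg/mL; score merges spot fluorescence near 667 nm with signal-to-noise over triplicate slides.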 As to conditions: probe aLAP1, fluorescence, higher = more signal.
For the next experiment, the system named is Sam68 (KHDRBS1). The experiment can be described thus: compounds binding KHDRBS1 protein – biochemical, small-molecule microarray, 635 nm fluorescence, primary screen (AID 1125).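 Further: score merges 667 nm channel intensity with signal to noise over triplicate slides.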 The note with it: higher = more signal.
The subject of experiment [7] is Chordin-like protein 2 (CHRDL2). Put plainly: compounds binding chordin-like 2 – biochemical, small-molecule microarray, 635 nm fluorescence, primary screen (AID 1126).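 Further: printed compound slides probed with Chrdl2 protein at 4 µg/mL for 1 h at 4 C; score merges 667 nm emission intensity with signal to noise over three replicate slides.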 The note with it: fluorescence 635 nm, higher = more signal.
The target of experiment [8] is Concanavalin-A (Canavalia ensiformis) (UniProt P02866). The experiment can be described thus: compounds binding concanavalin A lectin – biochemical, small-molecule microarray, Alexa647 label, 635 nm, artefact control for SMM control protein annotation, primary screen (AID 1127).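 Further: z combines 667 nm emission intensity with signal-to-noise across three replicate slides.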 The note with it: ConA-A647 binding fluorescence, higher = more signal.
Experiment [9] is described as follows: compounds binding Alexa647 anti-His antibody – biochemical, small-molecule microarray, 635 nm fluorescence, artefact control for SMM control protein annotation, primary screen (AID 1128).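 Further: score merges feature fluorescence with signal-to-noise for each printed compound spot.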 The note with it: higher = more signal.
Experiment [10] relates to Human papillomavirus type 1a E7 protein (residues 1-88). The experiment can be described thus: HPV1a E7 small-molecule binders, primary screen, biochemical, small-molecule microarray, residues 1-88, 635 nm (AID 1129). The note with it: small-molecule microarray binding, fluorescence 635 nm; higher = more signal.
Experiment [11] deals with Focal adhesion kinase 1 (Homo sapiens) (UniProt Q05397). Put plainly: PTK2 protein binding on printed compound slides – biochemical, small-molecule microarray, 635/667 nm fluorescence, BSA, DTT, primary screen (AID 1130).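 Further: composite of spot emission at 667 nm and signal to noise over triplicate slides.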 As to conditions: 635 nm fluorescence, higher = more signal.
Experiment [12] has as its system Fibrinogen (Alexa647-labelled). Put plainly: Alexa647-fibrinogen binding to printed small molecules – biochemical, small-molecule microarray, 635/667 nm fluorescence, artefact control for SMM control-protein annotation, profiling panel (AID 1131).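 Further: z-score merges 667 nm fluorescence with per-spot signal-to-noise over triplicate slides.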 As to conditions: fibrinogen-A647 binding fluorescence, higher = more signal.
Experiment [13] has as its target Follistatin (Homo sapiens) (UniProt P19883). The experiment can be described thus: FST protein binding to printed compounds – biochemical, small-molecule microarray, 635/667 nm fluorescence, primary screen (AID 1132). As to conditions: 635 nm fluorescence, higher = more signal.
Experiment [14] has as its target Fibroblast growth factor 2 (Homo sapiens) (UniProt P09038). Put plainly: basic fibroblast growth factor binding to printed compounds – biochemical, small-molecule microarray, 635/667 nm fluorescence, primary screen (AID 1133). The note with it: FGF2, fluorescence 635/667, higher = more signal.
Experiment [15] is described as follows: JC-1 mitochondrial potential readout, lung cancer cells – cell-based, A549, JC-1 fluorescence, basal, 24 h, 100 nL, profiling panel (AID 1138).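 Further: A549 lung adenocarcinoma cells under basal conditions with no added stimulus; test concentration not given here.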 The note with it: higher = more signal.
Another experiment concerns Lefty1. Put plainly: Lefty1 protein binding to printed compounds – biochemical, small-molecule microarray, 635/667 nm fluorescence, primary screen (AID 1139). As to conditions: fluorescence 635/667, higher = more signal.
Experiment [16] has as its system wheat germ agglutinin (Triticum aestivum), Alexa647-labelled. The experiment can be described thus: Alexa647-WGA lectin binding to printed small molecules – biochemical, small-molecule microarray, 635/667 nm fluorescence, artefact control for SMM control-protein annotation, profiling panel (AID 1140).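 Further: score merges 667 nm feature emission with signal to noise over triplicate slides.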 As to conditions: WGA-A647 binding, 635 nm fluorescence, higher = more signal.

The target in experiment [17] is Luciferin 4-monooxygenase (Photinus pyralis) (UniProt P08659). The experiment can be described thus: inhibition of purified Photinus pyralis luciferase – biochemical, luminescence, purified enzyme, 2006 set, primary screen (AID 1141).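 Further: cell-free assay with purified firefly luciferase at 100 ng per well in PBS; test concentration not given here.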 The note with it: purified firefly luciferase, SteadyGlo luminescence, 30 min; higher = more signal, called active from +8 up or from −8 down.

Active and inactive are the calls of the source.

Chain of Concanavalin-A (Canavalia ensiformis) (P02866 whole entry, looked up): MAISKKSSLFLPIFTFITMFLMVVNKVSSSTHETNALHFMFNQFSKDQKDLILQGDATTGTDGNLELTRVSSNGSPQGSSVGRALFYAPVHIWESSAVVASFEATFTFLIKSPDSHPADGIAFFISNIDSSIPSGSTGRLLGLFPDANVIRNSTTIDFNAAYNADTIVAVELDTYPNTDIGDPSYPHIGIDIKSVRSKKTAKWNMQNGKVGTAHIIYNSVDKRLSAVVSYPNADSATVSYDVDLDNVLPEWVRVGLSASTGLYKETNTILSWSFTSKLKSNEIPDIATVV
Chain of Luciferin 4-monooxygenase (Photinus pyralis) (P08659 whole entry, looked up): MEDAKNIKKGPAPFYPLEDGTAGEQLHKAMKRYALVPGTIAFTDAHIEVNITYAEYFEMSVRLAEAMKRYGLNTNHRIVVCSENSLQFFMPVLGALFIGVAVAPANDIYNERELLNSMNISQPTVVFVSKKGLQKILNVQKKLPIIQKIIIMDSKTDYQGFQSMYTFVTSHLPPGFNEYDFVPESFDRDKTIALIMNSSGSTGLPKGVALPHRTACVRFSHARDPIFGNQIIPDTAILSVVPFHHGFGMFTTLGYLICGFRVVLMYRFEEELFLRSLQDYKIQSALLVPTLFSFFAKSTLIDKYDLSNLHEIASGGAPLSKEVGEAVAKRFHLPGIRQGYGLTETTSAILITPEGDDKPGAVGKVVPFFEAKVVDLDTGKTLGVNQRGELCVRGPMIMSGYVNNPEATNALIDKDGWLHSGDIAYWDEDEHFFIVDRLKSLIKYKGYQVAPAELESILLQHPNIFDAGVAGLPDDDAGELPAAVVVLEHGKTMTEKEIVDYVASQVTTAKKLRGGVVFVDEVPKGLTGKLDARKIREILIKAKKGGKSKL
Chain of Fibroblast growth factor 2 (Homo sapiens) (P09038 whole entry, looked up): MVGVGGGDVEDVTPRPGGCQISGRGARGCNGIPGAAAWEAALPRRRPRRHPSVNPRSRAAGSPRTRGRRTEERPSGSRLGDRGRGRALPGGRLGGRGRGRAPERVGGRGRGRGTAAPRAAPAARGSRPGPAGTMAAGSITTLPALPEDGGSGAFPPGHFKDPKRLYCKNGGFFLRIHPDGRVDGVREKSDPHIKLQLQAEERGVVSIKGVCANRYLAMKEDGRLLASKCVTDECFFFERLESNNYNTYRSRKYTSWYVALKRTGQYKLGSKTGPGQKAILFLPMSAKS
Chain of Albumin (Bos taurus) (P02769 whole entry, looked up): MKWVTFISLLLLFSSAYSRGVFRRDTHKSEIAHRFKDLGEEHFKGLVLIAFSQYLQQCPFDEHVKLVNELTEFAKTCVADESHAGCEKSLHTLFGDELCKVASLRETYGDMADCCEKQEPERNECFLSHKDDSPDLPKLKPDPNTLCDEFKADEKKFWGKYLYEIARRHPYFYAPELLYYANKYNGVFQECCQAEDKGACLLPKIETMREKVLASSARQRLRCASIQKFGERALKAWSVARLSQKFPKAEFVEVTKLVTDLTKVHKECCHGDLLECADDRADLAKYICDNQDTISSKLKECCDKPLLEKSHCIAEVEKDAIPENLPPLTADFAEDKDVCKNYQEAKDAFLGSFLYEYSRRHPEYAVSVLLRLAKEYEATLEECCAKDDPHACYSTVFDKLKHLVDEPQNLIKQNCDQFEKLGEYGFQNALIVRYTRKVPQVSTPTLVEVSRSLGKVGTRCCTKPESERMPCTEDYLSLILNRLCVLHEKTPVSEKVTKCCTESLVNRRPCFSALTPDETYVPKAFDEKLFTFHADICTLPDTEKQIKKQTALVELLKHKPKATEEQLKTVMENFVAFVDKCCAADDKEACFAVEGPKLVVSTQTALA
Chain of Follistatin (Homo sapiens) (P19883 whole entry, looked up): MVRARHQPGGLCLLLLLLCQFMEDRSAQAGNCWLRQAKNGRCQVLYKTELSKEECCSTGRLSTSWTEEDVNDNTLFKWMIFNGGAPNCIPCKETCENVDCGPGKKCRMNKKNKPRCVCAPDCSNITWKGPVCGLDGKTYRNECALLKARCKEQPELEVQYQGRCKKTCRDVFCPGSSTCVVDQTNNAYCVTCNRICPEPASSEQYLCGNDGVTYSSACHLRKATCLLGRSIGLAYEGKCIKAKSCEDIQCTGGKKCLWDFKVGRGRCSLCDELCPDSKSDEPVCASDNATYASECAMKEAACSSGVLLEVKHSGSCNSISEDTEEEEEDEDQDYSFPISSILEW
Chain of Focal adhesion kinase 1 (Homo sapiens) (Q05397 whole entry, looked up): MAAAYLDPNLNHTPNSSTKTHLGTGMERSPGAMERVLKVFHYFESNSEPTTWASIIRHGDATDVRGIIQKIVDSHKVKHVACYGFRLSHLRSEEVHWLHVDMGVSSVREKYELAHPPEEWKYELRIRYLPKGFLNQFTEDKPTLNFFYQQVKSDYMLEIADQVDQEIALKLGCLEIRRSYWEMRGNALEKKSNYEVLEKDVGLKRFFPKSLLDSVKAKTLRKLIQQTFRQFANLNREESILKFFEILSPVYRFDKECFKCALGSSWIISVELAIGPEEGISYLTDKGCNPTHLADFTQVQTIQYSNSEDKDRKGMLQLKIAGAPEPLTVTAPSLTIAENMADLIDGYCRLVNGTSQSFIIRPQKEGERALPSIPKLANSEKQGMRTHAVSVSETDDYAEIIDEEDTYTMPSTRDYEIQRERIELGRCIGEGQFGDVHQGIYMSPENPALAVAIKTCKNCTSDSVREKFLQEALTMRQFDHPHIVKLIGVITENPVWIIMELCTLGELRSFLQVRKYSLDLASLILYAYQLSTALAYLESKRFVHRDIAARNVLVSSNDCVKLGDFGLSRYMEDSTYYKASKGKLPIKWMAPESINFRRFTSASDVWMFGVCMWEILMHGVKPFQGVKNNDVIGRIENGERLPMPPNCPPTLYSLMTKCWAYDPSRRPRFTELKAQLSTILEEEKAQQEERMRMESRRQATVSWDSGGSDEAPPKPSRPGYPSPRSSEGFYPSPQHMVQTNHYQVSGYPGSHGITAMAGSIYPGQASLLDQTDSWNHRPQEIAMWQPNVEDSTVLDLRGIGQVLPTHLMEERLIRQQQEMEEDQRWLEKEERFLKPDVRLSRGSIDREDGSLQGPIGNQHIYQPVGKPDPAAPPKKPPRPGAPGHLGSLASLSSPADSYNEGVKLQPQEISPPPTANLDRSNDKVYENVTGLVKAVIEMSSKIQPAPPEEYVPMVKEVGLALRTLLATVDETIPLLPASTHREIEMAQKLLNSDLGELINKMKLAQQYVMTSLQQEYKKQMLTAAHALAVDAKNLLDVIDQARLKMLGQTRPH

With `CO[C@H]1COC(=O)[C@@H](OCc2ccccc2)C=C[C@H](C)[C@@H](OC)COC(=O)[C@H](OCc2ccccc2)C=C[C@@H]1C`, the composite z-score with Albumin (Bos taurus) was -0.695; in experiment [2] it was -0.0682; in experiment [3], -0.179; in experiment [4], -0.516; in experiment [5], -0.838; in [6], -0.885. For the same compound, the composite z-score is -0.693 in the experiment with Sam68 (KHDRBS1); -0.51 in experiment [7]; -0.218 in experiment [8]; -0.12 in [9]; -0.0882 in experiment [10]; 0.104 in experiment [11]. Further, the composite z-score in experiment [12] was -0.305; in [13], 0.266; in experiment [14] it was 0.552; in the experiment on Lefty1, 0.67; in experiment [16], -0.244. For the same compound, the composite Z-score in [1] is -0.738 (inactive). Moreover, the z-score in experiment [15] is 1.99; in experiment [17], -1.99 (inactive).
In the case of `C=CC[C@]1(C(=O)O)N=C(c2ccc(OCCCO)cc2)O[C@H]1c1ccccc1`, the composite z-score with Albumin (Bos taurus) is 0.769; in experiment [2] it was -0.0591; in experiment [3], 0.0415; in [4], 0.758; in [5] it was 2.37; in experiment [6], 0.563. Besides, the composite z-score was 0.351 in the experiment with Sam68 (KHDRBS1); -0.916 in experiment [7]; 0.486 in experiment [8]; 0.254 in experiment [9]; -0.531 in experiment [10]; -0.231 in experiment [11]. Moreover, the composite z-score in experiment [12] is 0.243; in experiment [13], -0.367; in experiment [14], -0.503; in the experiment on Lefty1, -1.09; in experiment [16], 1.25. Further, the composite Z-score in [1] is 0.523 (inactive). The z-score was -0.124 in experiment [15] and -1.8 (inactive) in experiment [17].
`CCN1C(C)=C(C(=O)OC)[C@@H](c2ccccc2)N2C(=O)[C@@]3(C(=O)OC)O[C@@]12[C@@H]1C(=O)CCC[C@@H]13`: the composite z-score with Albumin (Bos taurus) was -0.439; in [2], -0.0345; in experiment [3], -0.195; in [4] it was 0.558; in experiment [5], -0.503; in experiment [6], -0.227. In addition, the composite z-score with Sam68 (KHDRBS1) was 0.475; in experiment [7], 1.46; in [8] it was -0.92; in experiment [9], -0.116; in experiment [10] it was -0.356; in experiment [11], -0.315. Also, the composite z-score in [12] was -1.47; in [13], 1.29; in experiment [14], 1.01; in the experiment on Lefty1, 1.48; in [16] it was -1.05. Besides, the composite Z-score in experiment [1] is -0.166 (inactive). Moreover, the z-score was 0.862 in experiment [15] and -2.3 (inactive) in experiment [17].
For `CCC(=O)[C@]12O[C@@]3([C@@H]4C(=O)OCC[C@@H]41)N(CC)C(C)=C(C(=O)OC)[C@@H](c1ccccc1)N3C2=O`, the composite z-score is -0.499 with Albumin (Bos taurus); -0.122 in experiment [2]; -0.157 in experiment [3]; 0.828 in [4]; -0.68 in [5]; 0.448 in [6]. The composite z-score with Sam68 (KHDRBS1) was -0.516; in [7] it was 0.841; in [8], -0.0306; in [9], 1.41; in experiment [10], -1.67; in experiment [11], 0.335. The composite z-score is -0.62 in experiment [12]; 0.754 in experiment [13]; 0.111 in experiment [14]; 0.373 in the experiment with Lefty1; -0.0702 in experiment [16]. Also, the composite Z-score in [1] was -0.302 (inactive). In addition, the z-score in experiment [15] is -0.404; in experiment [17], -0.533 (inactive).

For the origin of these results see PubChem BioAssay.
